Inconclusive results are not listed. Active and inactive are the calls of the source. Unless noted, the call rests on the fitted dose curve; in most records, active means well fitted curve in the direction sought with a large enough effect; inconclusive means small, poorly fitted or top-dose-only effect, or another doubt; inactive means no such curve, though single readings can be large; an effect the other way counts as inactive or inconclusive.
Columns and labels:
[1] = target: Luciferin 4-monooxygenase (Photinus pyralis) (UniProt P08659); experiment: Biochemical firefly luciferase enzyme assay for NPC (AID 624030);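 further: purified P. pyralis luciferase at 10 nM with luciferin and ATP substrate; nearly all actives have a fitted effect of over 70% in size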
Sequence of Luciferin 4-monooxygenase (Photinus pyralis) (P08659 whole entry, looked up): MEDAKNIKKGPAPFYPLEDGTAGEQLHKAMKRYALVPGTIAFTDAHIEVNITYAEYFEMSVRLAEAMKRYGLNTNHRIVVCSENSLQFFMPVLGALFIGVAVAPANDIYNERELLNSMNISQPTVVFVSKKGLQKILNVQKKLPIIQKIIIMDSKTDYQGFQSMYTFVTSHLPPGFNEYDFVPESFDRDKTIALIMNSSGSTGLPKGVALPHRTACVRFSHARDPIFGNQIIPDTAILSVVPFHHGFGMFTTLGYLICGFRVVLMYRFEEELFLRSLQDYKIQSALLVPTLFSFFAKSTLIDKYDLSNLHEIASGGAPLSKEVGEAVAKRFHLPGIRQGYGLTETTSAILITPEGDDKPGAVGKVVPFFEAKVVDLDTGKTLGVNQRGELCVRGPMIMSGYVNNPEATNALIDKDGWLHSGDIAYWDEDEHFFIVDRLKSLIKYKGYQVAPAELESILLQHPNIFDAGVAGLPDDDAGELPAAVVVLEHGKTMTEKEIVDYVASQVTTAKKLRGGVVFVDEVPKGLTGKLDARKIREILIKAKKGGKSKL
Procedure, shortened: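 Counter-screen for direct inhibition of the luciferase enzyme by approved-drug library compounds, run at 10 nM enzyme in 50 mM Tris acetate (final). Luminescence was read within 5 min of enzyme-buffer addition and normalized to PTC124 versus DMSO (0%).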

DFO2036 = experiment: qHTS profiling for inhibitors of Plasmodium falciparum proliferation (AID 504749); further: nearly all actives have a fitted effect of over 60% in size; further: potency means the concentration at half of the fitted maximal effect; settings: P. falciparum in erythrocytes, SYBR Green DNA, 72 h; series mostly up to 28.7 µM
Procedure, shortened: (§1)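 Fluorescence of SYBR Green-bound parasite DNA, read at 485/535 nm, served as the growth measure. Infected erythrocytes were cultured with compound 72 h; artemisinin (0.29 uM) and DMSO wells defined the normalization range.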

W2 = experiment: as above; settings: P. falciparum in erythrocytes, SYBR Green DNA, 72 h; series mostly up to 28.7 µM
Procedure, shortened: as §1

[2] = target: Ubiquitin carboxyl-terminal hydrolase 1 (Homo sapiens) (UniProt O94782); experiment: Inhibitors of USP1/UAF1: Pilot qHTS (AID 504865); further: nearly all actives have a fitted effect of over 35% in size; further: potency means the concentration at half of the fitted maximal effect
Sequence of Ubiquitin carboxyl-terminal hydrolase 1 (Homo sapiens) (O94782 whole entry, looked up): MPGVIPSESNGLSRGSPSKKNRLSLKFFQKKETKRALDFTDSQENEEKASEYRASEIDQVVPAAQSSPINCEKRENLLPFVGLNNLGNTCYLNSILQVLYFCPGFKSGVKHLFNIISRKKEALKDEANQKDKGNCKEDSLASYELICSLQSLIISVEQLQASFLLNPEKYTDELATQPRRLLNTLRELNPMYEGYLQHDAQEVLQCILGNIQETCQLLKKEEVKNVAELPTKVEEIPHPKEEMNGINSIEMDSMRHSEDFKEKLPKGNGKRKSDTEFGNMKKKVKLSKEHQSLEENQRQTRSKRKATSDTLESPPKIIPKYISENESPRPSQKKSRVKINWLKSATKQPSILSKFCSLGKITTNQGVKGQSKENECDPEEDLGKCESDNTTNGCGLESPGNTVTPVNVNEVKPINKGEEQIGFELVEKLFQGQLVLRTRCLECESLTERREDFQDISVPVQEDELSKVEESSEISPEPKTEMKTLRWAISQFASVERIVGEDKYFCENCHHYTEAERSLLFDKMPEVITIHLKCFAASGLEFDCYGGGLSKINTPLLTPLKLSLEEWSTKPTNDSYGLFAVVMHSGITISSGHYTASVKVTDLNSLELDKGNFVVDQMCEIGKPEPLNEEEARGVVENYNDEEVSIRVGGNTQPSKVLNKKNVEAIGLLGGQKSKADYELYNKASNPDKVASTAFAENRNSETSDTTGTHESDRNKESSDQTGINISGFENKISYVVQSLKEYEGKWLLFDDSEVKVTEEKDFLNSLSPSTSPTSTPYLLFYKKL
Procedure, shortened: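 USP1/UAF1 complex at 1 nM preincubated 15 min at room temperature with compound, then Ub-Rho substrate added at 150 nM final. Fluorescence (480/540 nm) read kinetically in 50 mM HEPES pH 7.8, 0.5 mM EDTA, 1 mM TCEP, 0.1 mg/ml BSA, 0.01% Tween-20.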

[3] = S16 Schwann cell viability assay (CellTiter-Glo assay) (AID 624031);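 further: cellular ATP luminescence as a viability measure; nearly all actives have a fitted effect of over 70% in size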
Procedure, shortened: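 This viability control uses native rat S16 Schwann cells grown in DMEM plus 10% FBS. After a 24 h compound treatment at 37 °C, CellTiter-Glo luminescence reports ATP content, scaled against DMSO-treated and cell-free wells.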

[4] = S16 Schwann cell PMP22 intronic element beta-lactamase assay (AID 624044; calls by dose curve; further: nearly all actives have a fitted effect of over 15% in size; further: potency means the concentration at half of the fitted maximal effect); settings: S16 rat Schwann cells, PMP22 element beta-lactamase FRET, 24 h; ratio activity, negative = inhibition: at 38.3 µM (top of the series)
Procedure, shortened: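 Beta-lactamase reporter under a PMP22 intronic regulatory element in stable S16 rat Schwann cells; 24 h compound exposure. 460 nm blue signal normalized between DMSO (0%) and potassium clavulanate, with 535 nm FRET tracking viability; curves classed by r2 and response.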

[5] = target: Cytochrome P450 3A4 (Homo sapiens) (UniProt P08684); experiment: qHTS Assay for Inhibitors and Substrates of Cytochrome P450 3A4 (AID 884); further: nearly all actives have a fitted effect of over 50% in size
Sequence of Cytochrome P450 3A4 (Homo sapiens) (P08684 whole entry, looked up): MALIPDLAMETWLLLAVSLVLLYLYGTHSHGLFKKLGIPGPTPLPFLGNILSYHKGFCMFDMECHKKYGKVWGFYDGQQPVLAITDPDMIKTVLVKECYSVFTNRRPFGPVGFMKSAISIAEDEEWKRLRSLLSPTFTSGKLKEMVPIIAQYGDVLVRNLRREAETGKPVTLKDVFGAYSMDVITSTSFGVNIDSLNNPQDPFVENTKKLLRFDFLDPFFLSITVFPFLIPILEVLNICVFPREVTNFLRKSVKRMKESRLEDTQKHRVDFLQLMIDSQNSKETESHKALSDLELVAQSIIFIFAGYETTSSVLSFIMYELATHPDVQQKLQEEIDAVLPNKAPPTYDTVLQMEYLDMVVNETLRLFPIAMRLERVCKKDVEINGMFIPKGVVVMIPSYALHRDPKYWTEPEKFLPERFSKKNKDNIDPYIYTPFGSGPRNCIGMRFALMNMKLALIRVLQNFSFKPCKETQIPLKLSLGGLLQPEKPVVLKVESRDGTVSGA
Procedure, shortened: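 Luminescent readout of luciferin produced by CYP3A4 (20 nM) dealkylation of Luciferin-PPXE, 25 uM (its KM). NADPH-driven reaction ran 60 min at RT after 10 min compound preincubation; data scaled to 57 uM ketoconazole as 100% inhibition.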

[6] = Confirmation and Secondary Assay for Modulators of Hemoglobin Beta Chain Splicing at IVS2 654 locus (AID 910);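 further: per-well total GFP intensity by laser scanning cytometry after 2-day treatment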
Procedure, shortened: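 HeLa cells stably carrying EGFP interrupted by mutant beta-globin IVS2-654 intron (CMV-driven) were treated with compound for 2 days at 37C; corrected splicing was scored as total peak GFP intensity per well (488 nm excitation, 500-520 nm emission).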

[7] = Confirmation and Secondary Assay for Modulators of Hemoglobin Beta Chain Splicing at IVS2 705 locus (AID 930);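 further: HeLa cells stably expressing the EGFP-705 splicing reporter; GFP fluorescence per well restored by corrected splicing of the IVS2-705 intron in EGFP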
Procedure, shortened: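 Secondary splice-site specificity test uses HeLa expressing CMV-driven EGFP interrupted by IVS2-705; cells were treated 2 days at 37C with 500 nM antisense PNA as positive control.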

[8] = target: Cytochrome P450 3A4 (Homo sapiens) (UniProt P08684); experiment: qHTS Assay for Activators of Cytochrome P450 3A4 (AID 885); further: nearly all actives have a fitted effect of over 65% in size
Procedure, shortened: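 Luminescent readout of luciferin formed from 25 uM Luciferin-PPXE (KM level) by 20 nM CYP3A4 in 200 mM KPO4, with 60 min NADPH-driven reaction at room temperature after 10 min compound exposure. Ketoconazole (57 uM) defined 100% inhibition.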

Measured: Potency

COc1cc2c(cc1O)CCN[C@@]21CS[C@H]2c3c(OC(C)=O)c(C)c4c(c3C(COC1=O)N1C2C2c3c(cc(C)c(OC)c3O)CC([C@@H]1O)N2C)OCO4 (stereo partly specified)
active: DFO2036 0.9 nM | W2 0.4 nM
inactive: [1]

O=C(OC[C@@H]1O[C@@](O)(COC(=O)c2cccnc2)[C@H](OC(=O)c2cccnc2)[C@H]1OC(=O)c1cccnc1)c1cccnc1
inactive: [2] | [1] | [3] | [4] | DFO2036 | W2

OCC1O[C@H](Oc2ccc(O)cc2)C(O)C(O)C1O (stereo partly specified)
inactive: [5] | [6] | [7] | [2] | DFO2036 | W2

COC1CC2CCC(C)[C@](O)(O2)C(=O)C(=O)N2CCCCC2C(=O)OC(C(C)CC2CCC(O)C(OC)C2)CC(=O)C(C)/C=C(/C)C(O)C(OC)C(=O)C(C)CC(C)C=CC=C/C=C\1C (stereo partly specified)
active: DFO2036 1410 nM | W2 675 nM
inactive: [1] | [3] | [4]

CC1(C)CC1C(=O)N/C(=C/CCCCSCC(N)C(=O)O)C(=O)O (stereo unspecified)
inactive: [2] | [1] | [3] | DFO2036 | W2

CC(=O)C1(O)Cc2c(O)c3c(c(O)c2C(OC2CC(N)C(O)C(C)O2)C1)C(=O)c1c(O)cccc1C3=O (stereo unspecified)
active: [2] 22400 nM | [4] 99.9 nM | W2 4260 nM

C[C@@H]1CCN(C(=O)[C@H](CCCNC(=N)N)NS(=O)(=O)c2cccc3c2NC[C@H](C)C3)[C@@H](C(=O)O)C1
inactive: [1] | [3] | [4]

NC(CSSCC(N)C(=O)O)C(=O)O (stereo unspecified)
inactive: [2] | [1] | [4] | DFO2036 | W2

CC(=O)N1CC(O)CC1C(=O)O (stereo unspecified)
inactive: [2] | [3] | [4] | DFO2036 | W2

Nc1nc(F)nc2c1ncn2[C@@H]1O[C@H](CO)[C@@H](O)[C@H]1O
inactive: [2] | [1] | [3] | [4] | DFO2036 | W2

CCCC(=O)Nc1c(I)cc(I)c(C[C@H](CC)C(=O)O)c1I
inactive: [2] | [1] | [3] | [4]

C=C[C@@]1(C)C[C@H](OC(=O)CSC(C)(C)CNC(=O)[C@@H](N)C(C)C)[C@@]2(C)C(C)CC[C@@]3(CCC(=O)[C@@H]32)[C@H](C)[C@H]1O (stereo partly specified)
inactive: [1] | [4]
active: W2 269 nM

CN[C@H](C)CCC=C(C)C
inactive: [2] | [3] | [4]
active: DFO2036 398 nM | W2 47.8 nM

CC1C(=O)C(=O)C=CN1C (stereo unspecified)
inactive: [2] | [1] | [3] | DFO2036 | W2

COc1ccc2cc1Oc1cc3c(cc1OC)CC[N+](C)(C)C3Cc1ccc(cc1)Oc1c(OC)c(OC)cc3c1C(C2)[N+](C)(C)CC3 (stereo unspecified)
inactive: [2] | [1] | [3] | [4] | DFO2036

Nc1nc(/C(=C/CC(=O)O)C(=O)NC2C(=O)N3C(C(=O)O)=CCSC23)cs1 (stereo unspecified)
not listed: [2] | [4] | [5]
inactive: all other assays above

NC(=O)OC[C@@H]1[C@H](NC(=O)/C(=N/OCC(=O)O)c2csc(N)n2)C(=O)N1S(=O)(=O)O
inactive: [2] | [3] | DFO2036

CC[C@@]1(O)CC2CN(CCc3c([nH]c4ccccc34)[C@](C(=O)OC)(c3cc4c(cc3OC)N(C)C3[C@@](O)(C(=O)OC)C(OC(C)=O)[C@]5(CC)C=CCN6CC[C@@]43C65)C2)C1 (stereo partly specified)
active: [4] 562 nM | DFO2036 891 nM | W2 953 nM
not listed: [5] | [8]
inactive: all other assays above

CN(C)CC/C=C1\c2ccccc2COc2ccc(CC(=O)O)cc21
inactive: [2] | [1] | [3] | DFO2036

CNC1C(O)C(OC2C(NC(=O)C(O)CN)CC(N)C(OC3OC(CN)C(O)C(O)C3O)C2O)OCC1(C)O (stereo unspecified)
inactive: [2] | [1] | [3] | [4] | DFO2036 | W2

Nc1ncn(C2C[C@H](O)[C@@H](CO)O2)c(=O)n1 (stereo partly specified)
inactive: [2] | [3] | W2

Cc1ccc(/C=C2/C(=O)C3(C)CCC2C3(C)C)cc1 (stereo unspecified)
inactive: [1] | [3]

CO[C@H]1C[C@@H]2CC[C@@H](C)[C@@](O)(O2)C(=O)C(=O)N2CCCC[C@H]2C(=O)O[C@H]([C@H](C)C[C@@H]2CC[C@@H](O)[C@H](OC)C2)CC(=O)[C@H](C)/C=C(\C)[C@@H](O)[C@@H](OC)C(=O)[C@H](C)C[C@H](C)/C=C/C=C/C=C/1C
inactive: [1] | [4]
active: DFO2036 1780 nM | W2 1200 nM

— PubChem BioAssay (NCATS)
